In PubChem BioAssay (Tox21):
Records with an inconclusive call do not appear. Active and inactive are the calls of the source. Unless noted, the call rests on the fitted dose curve; in most records, active means well fitted curve in the direction sought with a large enough effect in the repeat runs; inconclusive means weak or mixed curves; inactive means no such curve, though single readings can be large; an effect the other way counts as inactive or inconclusive.

How the values were obtained:
[1] = qHTS assay to identify small molecule antagonists of the sonic hedgehog signaling (Shh) pathway (AID 1259369; calls by dose curve; further: potency means the concentration at half of the fitted maximal effect; nearly all actives have a fitted effect of over 45% in size)
Summary of the method: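 3T3Gli1-Luc, conditioned-medium-stimulated, 24hr cpd, 37C/5% CO2; Gli1-driven firefly Luc luminescence after 30min RT with luciferase reagent. Cells plated 4hr before cpd.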

[2] = molecular target: Estrogen receptor beta (Homo sapiens) (UniProt Q92731); assay: qHTS assay to identify small molecule agonists of the estrogen receptor beta (ER-beta) signaling pathway (AID 1259377; active means well fitted activation curve with a large enough effect in the signal ratio in the repeat runs, not every such curve was filed as active; the % refers to the signal ratio; further: on the % scale 0 is the no-effect control and ±100 the full control effect)
Summary of the method: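 Agonist mode cell assay in GripTite HEK293T cells expressing an ER-beta fusion that drives beta-lactamase from an Upstream Activator Sequence; 16 hr compound exposure at 37C, then 2 h LiveBLAzer B/G FRET substrate at room temperature, fluorescence read-out.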

[3] = molecular target: Estrogen receptor beta (Homo sapiens) (UniProt Q92731); assay: qHTS assay to identify small molecule antagonists of the estrogen receptor beta (ER-beta) signaling pathway (AID 1259378; active means well fitted inhibition curve with a large enough effect in the signal ratio in the repeat runs, not every such curve was filed as active; the % refers to the signal ratio; further: potency means the concentration at half of the fitted maximal effect)
Summary of the method: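 Antagonist mode: compounds added to beta-lactamase reporter HEK293T ER-beta-UAS cells stimulated with E2 (1nM final), 16 hr at 37C. LiveBLAzer B/G FRET substrate, 2 hours room temperature, fluorescence read-out.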

[4] = qHTS assay to identify small molecule agonists of the androgen receptor (AR) signaling pathway in the presence of an antagonist - cell viability counter screen (AID 1259379); further: nearly all actives have a fitted effect of over 25% in size; further: potency means the concentration at half of the fitted maximal effect
Summary of the method: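 Cells: MDA-kb2 (MMTV-luc, AR and GR elements), 3,000/well, 5 hr settle. Added: nilutamide 3.0uM final, then compounds (15 conc.). Incubation: 16 hr, 37C, no CO2. Read-out: CellTiter-Fluor, 1 hr, fluorescence.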

[5] = qHTS assay to identify small molecule agonists of the estrogen receptor beta (ER-beta) signaling pathway - cell viability counter screen (AID 1259380); further: nearly all actives have a fitted effect of over 30% in size; further: potency means the concentration at half of the fitted maximal effect
Summary of the method: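 HEK293T ER-beta-UAS-bla; 2% CS-FBS; 6 hr pre-plate, 16 hr cpd at 37C/5% CO2; LiveBLAzer read first, then CellTiter-Glo 30 min RT, luminescence.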

[6] = molecular target: Estrogen receptor (Homo sapiens) (UniProt P03372); assay: qHTS assay to identify small molecule agonists of the estrogen receptor alpha (ER-alpha) signaling pathway in the presence of an antagonist (AID 1259383; calls by dose curve; further: nearly all actives have a fitted effect of over 15% in size; further: potency means the concentration at half of the fitted maximal effect)
Summary of the method: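 VM7Luc4E2, endog. ER-alpha + 4×ERE-luc; charcoal-stripped FBS, phenol red-free, 5 d; 24hr plating; +10.0nM ICI-182,780 (final); cpds 15 conc, 22hr, 37C/5% CO2; ONE-Glo luminescence.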

[7] = qHTS assay to identify small molecule agonists or antagonists of the thyroid stimulating hormone receptor (TSHR) signaling pathway - wild type cell line counter screen (AID 1259384; calls by dose curve; further: on the % scale 0 is the no-effect control and ±100 the full control effect)
Summary of the method: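 Counter screen in untransfected Hek293: compounds (15-point titration, triplicate) plus phosphodiesterase inhibitor Ro20-1724 added after 18 h plating; 30 min RT. Intracellular cAMP via competitive d2/cryptate immunoassay, 1 h incubation.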

[8] = qHTS assay to identify small molecule agonists of the estrogen receptor alpha (ER-alpha) signaling pathway in the presence of an antagonist - cell viability counter screen (AID 1259386);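 further: cells exposed to compounds for 22 h at 37 °C before the viability read; nearly all actives have a fitted effect of over 30% in size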; further: potency means the concentration at half of the fitted maximal effect
Summary of the method: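 VM7Luc4E2, stripped-serum pre-culture 5 d; 24hr plating; +ICI-182,780 10.0nM final; cpds 15 conc, 22hr, 37C/5% CO2; CellTiter-Fluor added at 21hr, fluorescence 1hr later.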

[9] = molecular target: Progesterone receptor (Homo sapiens) (UniProt P06401); assay: qHTS assay to identify small molecule agonists of the progesterone receptor (PR) signaling pathway (AID 1346784; calls by dose curve; further: on the % scale 0 is the no-effect control and ±100 the full control effect; nearly all actives have a fitted effect of over 30% in size)
Summary of the method: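 Cells (PR-UAS-bla HEK 293T, GripTite) were plated in assay medium containing 2% charcoal-stripped FBS and incubated 6 hr. Test compounds in DMSO were added for 16 hr at 37C. FRET substrate was then loaded for 2 hr at room temperature before fluorescence reading.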

[10] = molecular target: Progesterone receptor (Homo sapiens) (UniProt P06401); assay: qHTS assay to identify small molecule antagonists of the progesterone receptor (PR) signaling pathway (AID 1346795; active means well fitted inhibition curve with a large enough effect in the signal ratio in the repeat runs, not every such curve was filed as active; the % refers to the signal ratio; further: potency means the concentration at half of the fitted maximal effect)
Summary of the method: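 Antagonist mode: compounds tested against 1 nM (final) promegestone stimulation in HEK293T cells expressing PR-UAS-bla reporter, 16 hr at 37C, 5% CO2; beta-lactamase activity detected via B/G FRET substrate after 2 hr at room temperature.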

[11] = qHTS assay to identify small molecule antagonists of the progesterone receptor (PR) signaling pathway - cell viability counter screen (AID 1346798); further: nearly all actives have a fitted effect of over 50% in size; further: potency means the concentration at half of the fitted maximal effect
Summary of the method: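 Counter screen for cytotoxicity: viability of PR-UAS-bla HEK293T cells was measured with CellTiter-Glo luminescence following 16 hr compound exposure in the presence of R5020.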

[12] = qHTS assay to identify small molecule agonists of the progesterone receptor (PR) signaling pathway - cell viability counter screen (AID 1346799; calls by dose curve; further: nearly all actives have a fitted effect of over 45% in size; further: potency means the concentration at half of the fitted maximal effect)
Summary of the method: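 Cells (PR-UAS-bla HEK293T) are plated at 3,000/well in 2% charcoal-stripped FBS medium, rested 6 hr, dosed and incubated 16 hr at 37C. CellTiter-Glo is then added and luminescence measured after 30 min at room temperature.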

[13] = qHTS assay to identify small molecule antagonists of the TGF-beta/Smad signaling pathway - cell viability counter screen (AID 1346824); further: nearly all actives have a fitted effect of over 50% in size; further: potency means the concentration at half of the fitted maximal effect
Summary of the method: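 Cytotoxicity counter-screen run in the same wells as the beta-lactamase Smad reporter read: CellTiter-Glo luminescence after 30 min at room temperature. HEK 293T SBE-bla cells had 5 hr compound exposure at 37 C with TGF-beta1 (0.25 ng/mL stock).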

[14] = qHTS assay to identify small molecule agonists of the TGF-beta/Smad signaling pathway - cell viability counter screen (AID 1346829); further: nearly all actives have a fitted effect of over 45% in size; further: potency means the concentration at half of the fitted maximal effect
Summary of the method: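 After overnight seating at 37 C and 5% CO2, reporter cells got compounds for 5 hr and FRET substrate for 2 hr; cell viability then came from CellTiter-Glo luminescence.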

[15] = molecular target: Thyrotropin-releasing hormone receptor (Homo sapiens) (UniProt P34981); assay: qHTS assay to identify small molecule antagonists of the thyrotropin-releasing hormone receptor (TRHR) signaling pathway (AID 1346877; active means well fitted inhibition curve with a large enough effect in the repeat runs, not every such curve was filed as active; further: series mostly up to about 51 µM; on the % scale 0 is the no-effect control and ±100 the full control effect)
Summary of the method: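 Intracellular calcium fluorescence, read kinetically every second over 3 min, reports TRH-evoked signalling in HEK293 cells carrying TRHR. Test compounds were added 5 min ahead of a 1 nM TRH challenge.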

[16] = qHTS assay to identify small molecule agonists of the sonic hedgehog signaling (Shh) pathway (AID 1259368; calls by dose curve;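 further: NIH/3T3-derived 3T3Gli1-Luc cells carrying a stable Gli1-driven firefly luciferase reporter; series mostly up to about 92 µM; on the % scale 0 is the no-effect control and ±100 the full control effect; nearly all actives have a fitted effect of over 15% in size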)
Summary of the method: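 3T3Gli1-Luc (NIH/3T3 clone, stable Gli1-Luc); 4 hr pre-incubation, then cpd in DMSO 24 hr, 37 C/5% CO2; luciferase reagent 30 min RT; luminescence.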

[17] = qHTS assay to identify small molecule antagonists of the estrogen receptor beta (ER-beta) signaling pathway - cell viability counter screen (AID 1259382); further: nearly all actives have a fitted effect of over 55% in size; further: potency means the concentration at half of the fitted maximal effect
Summary of the method: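 Cells: ER-beta-UAS-bla HEK293T, 2,000/well, 2% CS-FBS, 6 hr settle. Cpd + E2 (1nM final), 16 hr, 37C/5% CO2. Bla FRET substrate 2 hr RT, then CellTiter-Glo 30 min RT, luminescence.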

[18] = qHTS assay to identify small molecule agonists of the TGF-beta/Smad signaling pathway (AID 1346859; active means well fitted activation curve with a large enough effect in the signal ratio in the repeat runs, not every such curve was filed as active; the % refers to the signal ratio; further: series mostly up to about 77 µM; on the % scale 0 is the no-effect control and ±100 the full control effect)
Summary of the method: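 Reporter line: HEK 293T with stably integrated SBE-controlled beta-lactamase. Compound exposure lasts 5 hr at 37 C and 5% CO2; substrate loading follows for 2 hr at room temperature, with emission read at 460 and 530 nm.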

[19] = molecular target: Androgen receptor (Homo sapiens) (UniProt P10275); assay: qHTS assay to identify small molecule agonists of the androgen receptor (AR) signaling pathway in the presence of an antagonist (AID 1259381; calls by dose curve; further: on the % scale 0 is the no-effect control and ±100 the full control effect; nearly all actives have a fitted effect of over 15% in size)
Summary of the method: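 MDA-kb2 cells, 3,000/well, rested 5hr at 37C/0% CO2 → nilutamide 3.0uM final or buffer → compounds, 15 conc. → 16hr at 37C → ONE-Glo, 30min RT → luminescence.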

[20] = molecular target: Thyrotropin receptor (Homo sapiens) (UniProt P16473); assay: qHTS assay to identify small molecule antagonists of the thyroid stimulating hormone receptor (TSHR) signaling pathway (AID 1259385; calls by dose curve; further: on the % scale 0 is the no-effect control and ±100 the full control effect; nearly all actives have a fitted effect of over 20% in size)
Summary of the method: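 Antagonist mode: compound-treated TSHR-expressing HEK293 cells were stimulated with 1.5 ng/mL TSH (final) in presence of Ro20-1724 for 30 min at RT. HTRF cAMP detection after 1 h; each compound tested at 15 concentrations, triplicate.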

Thyrotropin receptor (Homo sapiens), sequence (P16473 whole entry, looked up): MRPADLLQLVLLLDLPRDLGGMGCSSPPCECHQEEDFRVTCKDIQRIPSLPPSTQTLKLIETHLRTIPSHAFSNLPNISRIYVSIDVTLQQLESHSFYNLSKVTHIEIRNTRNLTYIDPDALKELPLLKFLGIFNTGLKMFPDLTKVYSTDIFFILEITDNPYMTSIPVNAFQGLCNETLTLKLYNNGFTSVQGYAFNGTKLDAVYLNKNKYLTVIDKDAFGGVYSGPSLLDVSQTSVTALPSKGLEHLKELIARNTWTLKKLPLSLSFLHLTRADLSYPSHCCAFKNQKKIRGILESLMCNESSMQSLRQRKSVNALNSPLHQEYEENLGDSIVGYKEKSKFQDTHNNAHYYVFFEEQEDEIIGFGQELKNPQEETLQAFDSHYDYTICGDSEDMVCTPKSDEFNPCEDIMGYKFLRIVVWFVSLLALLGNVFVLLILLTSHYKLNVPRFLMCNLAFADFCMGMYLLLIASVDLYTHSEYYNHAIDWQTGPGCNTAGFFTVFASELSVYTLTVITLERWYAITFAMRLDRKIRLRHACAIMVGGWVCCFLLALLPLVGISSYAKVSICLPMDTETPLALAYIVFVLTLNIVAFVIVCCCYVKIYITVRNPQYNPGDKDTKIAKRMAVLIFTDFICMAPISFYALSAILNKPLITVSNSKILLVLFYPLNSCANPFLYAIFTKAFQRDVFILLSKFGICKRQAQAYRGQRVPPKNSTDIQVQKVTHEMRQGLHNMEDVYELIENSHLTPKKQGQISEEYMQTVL
Thyrotropin-releasing hormone receptor (Homo sapiens), sequence (P34981 whole entry, looked up): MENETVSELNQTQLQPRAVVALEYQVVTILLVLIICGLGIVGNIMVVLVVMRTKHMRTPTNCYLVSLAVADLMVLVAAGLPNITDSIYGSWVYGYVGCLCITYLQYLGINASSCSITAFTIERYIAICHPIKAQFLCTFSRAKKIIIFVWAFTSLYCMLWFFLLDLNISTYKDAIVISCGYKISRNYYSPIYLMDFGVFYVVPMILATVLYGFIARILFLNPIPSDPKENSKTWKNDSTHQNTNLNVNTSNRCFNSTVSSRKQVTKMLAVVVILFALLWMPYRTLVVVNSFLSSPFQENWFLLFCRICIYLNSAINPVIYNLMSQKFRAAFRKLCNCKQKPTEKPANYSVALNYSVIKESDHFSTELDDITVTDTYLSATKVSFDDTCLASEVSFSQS
Progesterone receptor (Homo sapiens), sequence (P06401 whole entry, looked up): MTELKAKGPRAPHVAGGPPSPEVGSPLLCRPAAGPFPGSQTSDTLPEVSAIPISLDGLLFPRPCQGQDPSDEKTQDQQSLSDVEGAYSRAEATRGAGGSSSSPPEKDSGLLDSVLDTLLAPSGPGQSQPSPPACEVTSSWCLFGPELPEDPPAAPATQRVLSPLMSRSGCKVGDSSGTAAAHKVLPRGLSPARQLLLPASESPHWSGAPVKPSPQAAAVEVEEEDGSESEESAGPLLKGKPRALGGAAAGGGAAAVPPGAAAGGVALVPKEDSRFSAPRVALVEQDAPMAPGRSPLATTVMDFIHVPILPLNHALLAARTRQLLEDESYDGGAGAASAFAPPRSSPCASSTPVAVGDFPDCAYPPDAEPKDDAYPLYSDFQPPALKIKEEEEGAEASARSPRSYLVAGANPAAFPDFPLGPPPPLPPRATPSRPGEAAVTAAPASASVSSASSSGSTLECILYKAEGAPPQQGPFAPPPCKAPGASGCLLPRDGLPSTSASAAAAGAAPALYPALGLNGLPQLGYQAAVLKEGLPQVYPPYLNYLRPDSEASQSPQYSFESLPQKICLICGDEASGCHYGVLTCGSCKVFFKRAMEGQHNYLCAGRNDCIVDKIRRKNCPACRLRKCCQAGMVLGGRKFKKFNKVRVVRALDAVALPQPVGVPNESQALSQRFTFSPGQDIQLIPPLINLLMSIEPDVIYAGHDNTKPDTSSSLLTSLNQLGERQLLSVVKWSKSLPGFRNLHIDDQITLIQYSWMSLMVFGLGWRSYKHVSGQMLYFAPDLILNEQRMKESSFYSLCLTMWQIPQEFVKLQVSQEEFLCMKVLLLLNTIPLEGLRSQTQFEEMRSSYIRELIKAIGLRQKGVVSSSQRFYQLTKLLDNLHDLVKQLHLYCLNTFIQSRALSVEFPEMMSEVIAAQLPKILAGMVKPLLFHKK
Estrogen receptor beta (Homo sapiens), sequence (Q92731 whole entry, looked up, the tested form may be a part): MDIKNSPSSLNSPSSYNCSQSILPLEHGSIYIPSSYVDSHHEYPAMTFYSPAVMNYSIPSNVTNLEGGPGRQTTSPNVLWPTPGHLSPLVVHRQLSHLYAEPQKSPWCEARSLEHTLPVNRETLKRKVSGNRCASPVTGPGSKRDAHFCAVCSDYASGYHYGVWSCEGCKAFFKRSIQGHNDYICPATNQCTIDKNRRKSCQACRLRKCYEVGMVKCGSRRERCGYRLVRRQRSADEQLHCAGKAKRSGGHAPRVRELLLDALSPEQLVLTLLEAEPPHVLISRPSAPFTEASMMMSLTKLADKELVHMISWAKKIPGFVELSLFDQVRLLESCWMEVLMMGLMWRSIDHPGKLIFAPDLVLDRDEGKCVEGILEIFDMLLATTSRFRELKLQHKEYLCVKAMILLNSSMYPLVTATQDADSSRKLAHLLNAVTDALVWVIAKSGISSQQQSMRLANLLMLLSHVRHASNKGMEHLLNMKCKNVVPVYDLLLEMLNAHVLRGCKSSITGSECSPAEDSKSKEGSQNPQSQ
Estrogen receptor (Homo sapiens), sequence (P03372 whole entry, looked up): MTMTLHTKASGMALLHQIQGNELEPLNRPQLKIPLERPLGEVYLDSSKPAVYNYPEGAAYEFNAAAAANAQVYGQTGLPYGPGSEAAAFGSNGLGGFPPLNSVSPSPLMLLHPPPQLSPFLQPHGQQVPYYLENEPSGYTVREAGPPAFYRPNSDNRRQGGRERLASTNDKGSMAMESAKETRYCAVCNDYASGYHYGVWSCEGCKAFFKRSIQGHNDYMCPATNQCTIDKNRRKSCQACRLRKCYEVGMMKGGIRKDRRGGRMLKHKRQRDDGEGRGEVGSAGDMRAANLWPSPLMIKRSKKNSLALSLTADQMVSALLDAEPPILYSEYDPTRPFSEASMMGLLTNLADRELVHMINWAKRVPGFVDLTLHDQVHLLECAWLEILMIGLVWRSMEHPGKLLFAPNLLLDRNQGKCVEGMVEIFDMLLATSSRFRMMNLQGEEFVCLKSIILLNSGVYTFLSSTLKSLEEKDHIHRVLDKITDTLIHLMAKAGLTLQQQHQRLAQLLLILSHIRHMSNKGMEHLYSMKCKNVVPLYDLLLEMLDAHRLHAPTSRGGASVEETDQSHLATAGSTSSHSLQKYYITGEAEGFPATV
Androgen receptor (Homo sapiens), sequence (P10275 whole entry, looked up): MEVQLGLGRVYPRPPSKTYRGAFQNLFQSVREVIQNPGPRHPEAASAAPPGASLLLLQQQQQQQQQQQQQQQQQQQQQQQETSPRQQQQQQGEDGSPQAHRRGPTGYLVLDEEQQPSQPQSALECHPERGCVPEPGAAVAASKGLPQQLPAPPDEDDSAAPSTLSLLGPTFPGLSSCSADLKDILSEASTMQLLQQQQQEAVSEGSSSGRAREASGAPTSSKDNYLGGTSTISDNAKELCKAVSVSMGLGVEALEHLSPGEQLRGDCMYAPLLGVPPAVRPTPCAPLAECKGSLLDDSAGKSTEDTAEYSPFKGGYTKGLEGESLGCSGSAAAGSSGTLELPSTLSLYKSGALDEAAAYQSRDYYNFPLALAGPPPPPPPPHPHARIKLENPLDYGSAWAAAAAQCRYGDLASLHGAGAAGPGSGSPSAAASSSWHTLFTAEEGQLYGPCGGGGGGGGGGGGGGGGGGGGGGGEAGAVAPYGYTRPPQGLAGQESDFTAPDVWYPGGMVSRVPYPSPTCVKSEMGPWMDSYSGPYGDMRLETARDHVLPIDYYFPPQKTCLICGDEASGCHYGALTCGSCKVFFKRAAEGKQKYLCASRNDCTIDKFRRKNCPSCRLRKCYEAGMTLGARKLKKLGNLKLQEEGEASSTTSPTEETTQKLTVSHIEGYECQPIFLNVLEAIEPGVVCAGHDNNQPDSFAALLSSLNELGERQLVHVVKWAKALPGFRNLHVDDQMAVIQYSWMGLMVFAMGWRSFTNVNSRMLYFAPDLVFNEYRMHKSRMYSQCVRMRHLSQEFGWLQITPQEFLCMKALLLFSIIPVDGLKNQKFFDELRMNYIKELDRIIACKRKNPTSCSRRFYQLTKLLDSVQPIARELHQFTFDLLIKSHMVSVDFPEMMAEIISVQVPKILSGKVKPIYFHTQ

O=c1cc(-c2ccccc2)oc2ccc3ccccc3c12
inactive: Potency [2] | Potency [3] | Potency [4] | outcome [7] | Potency [8] | Potency [9] | Potency [10] | outcome [15]
active: Potency [1] 5.45 µM | Potency [5] 24.3 µM | Potency [6] 0.686 µM | Potency [11] 21.7 µM | Potency [12] 19.3 µM | Potency [13] 13.8 µM | Potency [14] 13.8 µM

Cc1cc(O)ccc1O
active: Potency [3] 55.1 µM | Potency [5] 61.8 µM | Potency [17] 61.8 µM
inactive: Potency [16] | Potency [2] | Potency [13] | Potency [14] | Potency [18] | outcome [15]

CCCCCCCC/C=C\CCCCCCCCCCCC(=O)O
inactive: Potency [16] | Potency [4] | Potency [5] | Potency [19] | Potency [17] | Potency [6] | Potency [8] | Potency [9] | Potency [11] | Potency [12] | Potency [13] | Potency [14] | Potency [18]

COC(=O)[C@H]1[C@H]2C[C@@H]3c4[nH]c5cc(OC)ccc5c4CCN3C[C@H]2C[C@@H](OC(=O)/C=C/c2ccc(O)c(OC)c2)[C@@H]1OC
active: Potency [5] 8.41 µM
inactive: Potency [16] | Potency [2] | Potency [19] | Potency [6] | outcome [7] | Potency [20] | Potency [8] | Potency [10] | Potency [13] | Potency [14]

O=C1C(=O)c2ccccc2C(O)=C1C1CCC(c2ccc(Cl)cc2)CC1 (stereo not drawn)
active: Potency [4] 23.7 µM | Potency [5] 2.66 µM
inactive: Potency [16] | Potency [6] | Potency [8] | Potency [9] | Potency [10] | Potency [11] | Potency [12] | Potency [14] | Potency [18] | outcome [15]

Cc1ccc2c(Br)cc(Br)c(O)c2n1
inactive: Potency [2] | Potency [4] | Potency [17] | outcome [7] | Potency [20] | Potency [13] | Potency [14] | Potency [18]
active: Potency [5] 11.9 µM | Potency [10] 18.8 µM

CCOC(=O)C1=C(C)NC(C)=C(C(=O)OC)C1c1cccc(Cl)c1Cl (stereo not drawn)
inactive: Potency [16] | Potency [17] | Potency [6] | outcome [7] | Potency [20] | Potency [9] | Potency [14] | Potency [18]
active: Potency [10] 3.76 µM

O=[N+]([O-])c1ccc(O/N=C/c2cc(Br)c(O)c(Br)c2)c([N+](=O)[O-])c1
active: Potency [4] 48.3 µM | Potency [8] 27.2 µM
inactive: Potency [16] | Potency [17] | Potency [6] | outcome [7] | Potency [14]

Cc1cc(=O)c2c(O)c3c(O)cc(=O)c4c3c3c(cc(O)c1c23)C(C)(C)C=4O
inactive: activity change [16] -5.72% [at 18.9 µM, stronger effect = higher value] | activation [2] -11.3% [at 19 µM] | cAMP activity change [7] 14.8% [at 18.9 µM] | activity change, negative = cytotoxicity [8] -17.3% [at 19 µM] | activation [9] -2.51% [at 19 µM] | activity, negative = inhibition [15] 1.99% [at 10.5 µM]
active: Potency [4] 1.46 µM
